Screening data (PubChem BioAssay)
This excerpt belongs to a sample that is enriched for hits.
Pf Dd2 growth – inhibitors of Plasmodium falciparum Dd2 growth; P. falciparum Dd2 growth, SYBR Green, 72 h; Potency, µM (series often up to 28.9 µM), inactives show top-dose activity, negative = inhibition, actives largely listed as inhibitors; hit rate 4.3% among 120,000; active = well fitted inhibition curve with a large enough effect;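 also: plate controls were DMSO vehicle for no effect and reference drug for full effect; nearly all actives have a fitted effect of over 65% in size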
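Infected erythrocytes (Dd2, 0.3% parasitemia, 2.5% hematocrit final) are added to compound in RPMI-1640/Albumax II medium, grown 72 h at 37C in low oxygen, then lysed with saponin/Triton-X containing SYBR Green and read by fluorescence.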
* hit, by the source's call; i = inactive; [ ] = dose if it differs, or a comment. Potency is read from the fitted curve at half-maximal effect.

SMILES	Pf Dd2 growth
Cn1nnnc1C1CCCN(C(=O)NCc2ccccc2)C1 (centres undefined)	-8%
Cc1nn(C)c(C)c1CCCN(C)C(=O)c1ccc2c(c1)C(O)CCCCCN2C (centres undefined)	i
CC(C)C(=O)N1Cc2ccccc2CC2(CCCN(CC3CCCCC3)C2)C1 (centres undefined)	0.25µM*
Cc1nc(-c2ccccc2)sc1-c1ccc(SCC(=O)NCc2ccc(Cl)cc2)nn1	11%
COc1ccc(Cl)cc1NC(=O)CSC1=Nc2ccccc2C2=NC(CC(=O)NCc3cccs3)C(=O)N12 (centres undefined)	11µM*
CN1CCN(C(=O)c2cnn(-c3ccccc3)c2C2CCN(C(=O)OC(C)(C)C)CC2)CC1	-21%
CC(=O)c1ccc(NC(=O)N2C[C@@H]3C[C@H](C2)c2ccc(NC(=O)c4cccs4)c(=O)n2C3)cc1	-2%
C[C@@H](NC(=O)NC1CCCCC1)c1onc(-c2cccnc2)c1C(=O)O	-10%[44.1 µM]
COc1ccc(NC(=O)c2c(NCc3sccc3C)sc3c2CCCCC3)c(OC)c1	13µM*
COc1ccc(C(=O)N2CCOCC3(CN(Cc4cc(F)cc(F)c4)C3)C2)cc1	17%[44.1 µM]
CNc1cc(C)nc(N2C[C@H](NC(=O)C3CCOCC3)[C@@H](C3CC3)C2)n1	-4%
COc1ccc(CCNC(=O)Cn2nc3n(c2=O)CCCCC3)cc1OC	27%
O=C(NCc1ccc(F)cc1)C1CCc2nnc(C3CCN(C(=O)c4ccccc4)CC3)n21 (centres undefined)	18%
O=C(CCC[C@@H]1[C@H]2CCCN3CCC[C@@H](CN1Cc1cccnc1)[C@@H]23)N1CCN(C2CCCC2)CC1	-20%
c1coc(-c2nc3ccccn3c2Nc2ccc3c(c2)OCCO3)c1	i
c1cc(CN2CC(Oc3ccc4c(c3)OCO4)C2)cs1	-8%
COc1ccc(CN2C[C@@H](CO)[C@H](c3ccccn3)C2)cc1C	i
COc1cccc(N2C(=O)NC(=NC3CCCCC3)C23CCCN(C(=O)c2ccccc2F)C3)c1 (centres undefined)	49%
CC[C@H]1CN(C(=O)Nc2cccc(OC)c2)CC[C@H]1CC(=O)N(C)CCC#N	i
O=C1NCc2ccccc2CC12CCN(Cc1cc(F)ccc1F)CC2	0%
Cc1nc(C)c(C(=O)N2CCOCC(O)(CN3CCCC3)C2)s1 (centres undefined)	-8%
Cc1cc(C)c2c(=O)cc(C(=O)Nc3ccc(S(=O)(=O)N(C)Cc4ccccc4)cc3)oc2c1	i
Cc1cc(C)cc(NC(=O)CCCn2nc(C)c3c(C)n(-c4ccccc4)nc3c2=O)c1	25%
CC(C)N1CCCC2(CCN(S(=O)(=O)c3ccc(F)cc3F)C2)C1=O (centres undefined)	-10%
Cc1ccccc1S(=O)(=O)N1CCCC(CCC(=O)NCc2ccc(F)cc2)C1 (centres undefined)	-8%
SMILES	Pf Dd2 growth
O=C1NCc2ccccc2CC12CCN(Cc1ccccc1)CC2	-27%
CCOC(=O)C1=C(CN(C)Cc2ccccc2)NC(=O)NC1c1ccc(OC)cc1 (centres undefined)	i
CCOc1ccccc1NC(=O)c1c(NCc2sccc2C)sc2c1CCCCC2	13µM*
O=C1[C@@H]2C[C@@H](O)CN2C2(CN(C3CCCCC3)C2)C(=O)N1Cc1ccccc1Cl	i
CC(C)N1CCN(C(=O)[C@@]23CCCC[C@H]2N(C)C(=O)CC3)CC1	4%
CCC(C(=O)Nc1cc(F)ccc1F)n1nc(C)c2c(C)n(-c3ccc(C)cc3)nc2c1=O (centres undefined)	1%
O=C(C1CCCC1)N1CCc2nc(-c3ccccc3)nc(-c3ccc(Cl)cc3)c2C1	4µM*
CC1(C(=O)Nc2ccc(F)c(F)c2)CCCCC(=O)N1 (centres undefined)	-22%
Cc1cccc(-c2nc(CCNC(=O)Cc3ccc(F)cc3)cs2)c1	i
CCn1cc(S(=O)(=O)c2ccccc2)c(=O)c2cc(C)ccc21	-21%
CCN(CC)c1ccc(NC(=O)Cn2c(C)c3cnn(-c4ccccc4)c(=O)c3c2C)c(C)c1	10%
CCOc1cc(CN2CCOc3ccc(C(=O)NCc4ccccc4F)cc3C2)ccc1O	-7%
CC(C)(C)OC(=O)N1CCC(c2c(C(=O)N3CCN(C4CCCCC4)CC3)cnn2-c2cccc(Cl)c2)CC1	10µM*
Cc1cccc(CN2C(=O)c3ccccc3S(=O)(=O)c3ccc(C(=O)NCCC4=CCCCC4)cc32)c1	-13%
COCCOC1CCN(C(=O)c2cccn2C)CC1	24%
Cc1cccc(-c2noc([C@@H]3Cc4nc[nH]c4CN3Cc3ccc(C(=O)O)cc3)n2)c1	i
CC(C)N(C)Cc1nnnn1CC(=O)N1CCC(CCn2cccn2)CC1	1%
COc1ccc(C(=O)Nc2ccc3nc4c(c(Nc5ccc(OC)c(OC)c5)c3c2)CCCC4)c(OC)c1	-8%
Cc1nn2c(c1-c1cccc3cn[nH]c13)N(C(=O)c1cccc(Cl)c1)CCC2	-20%[44.1 µM]
CC(C)c1noc(-c2cn(C3CCN(C(=O)c4cccc(OC(F)(F)F)c4)C3)nn2)n1 (centres undefined)	141%
CNCc1ccccc1C(F)(F)F	50%[44.1 µM]
CCc1ccc(C2Sc3ccccc3NC3=C2C(=O)c2ccccc23)cc1 (centres undefined)	2µM*
Cc1ccsc1CN1CCc2n[nH]c(=O)n2CC1	i
CN1CCC(N[C@H]2C[C@@H](Cc3cc(-c4ccccc4)on3)C2(C)C)CC1	4µM*
CN(C)c1cccc(C(=O)N2CCNc3cnc(Nc4cccc(C(F)(F)F)c4)nc3C2)c1	7.9µM*
SMILES	Pf Dd2 growth
O=C(Nc1cc(Cl)ccc1Cl)c1ccc2c(c1)N(Cc1cccc(Cl)c1)C(=O)c1ccccc1S2=O (centres undefined)	4µM*
COc1ccc(N2C(=O)C3(CCCCC3)C2C(=O)NCCN2CCc3ccccc3C2)cc1 (centres undefined)	8.9µM*
CCOCc1cc(CN2CCN(c3cccc(C(F)(F)F)c3)CC2)c(O)c2ncccc12	2.8µM*
O=C(Cc1ccc2c(c1)OCO2)N[C@@H]1CCOC[C@H]1Oc1ccccn1	-15%
OCCc1ccc(Nc2cnc3ccc(-c4cccc(CO)c4)nn23)cc1	i
CS(=O)(=O)N1CCC(N2C(=O)C3(CCCCC3)C2c2ccncc2)CC1 (centres undefined)	-3%
COc1ccc(-c2cc(N3CCC(NC(=O)c4ccc(F)cc4F)CC3)n[nH]2)cc1	1.3µM*
O=C(C[C@@H]1O[C@H](CNC(=O)c2ccccc2)[C@@H](O)[C@H]1O)NC1CC1	19%[44.1 µM]
O=C1c2ccccc2-c2onc3c(Br)cc(NC4CCCCC4)c1c23	-4%
CCC(=O)C1=C(c2ccc(F)cc2)N(C(=O)CC)n2c(nnc2-c2ccc(OC)cc2)S1	3.2µM*
Cc1cccc2c(C3CCN(C(=O)c4c(Cl)cc(Cl)cc4Cl)CC3)c[nH]c12	-17%
Cc1ncoc1C(=O)N1CCOc2ccc(CCC(N)=O)cc2C1	-6%
COc1ccccc1OCCCN1CC[C@@](C)(O)[C@@H](O)C1	-16%
NCC(=O)N1CCC2(CC1)CN(C(=O)c1ccc(Cl)cc1)CCO2	-1%
COc1ccc(NC(=O)c2ccc3c(c2)OCCN(C2CCC2)C3)c(F)c1	i
CC(=O)c1ccc(NC(=O)Cn2c(N3CCc4ccccc4C3)nc(C)cc2=O)cc1	-17%
